Data published in PubChem BioAssay (NCATS).
Results filed as inconclusive are left out. Activity calls are given as the source filed them. Unless noted, the call rests on the fitted dose curve; in most records, active means well fitted inhibition curve with a large enough effect; inconclusive means small, poorly fitted or top-dose-only effect; inactive means no such curve, though single readings can be large or run the other way.

Legend:
[1] = qHTS profiling of the MIPE4 collection as inhibitors of Plasmodium falciparum (3D7) proliferation (AID 743344; call rule not given here;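 further: scaled between DMSO vehicle wells and 0.29 µM artemisinin as full inhibition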); conditions: P. falciparum 3D7 in erythrocytes, SYBR Green DNA fluorescence, 72 h; at 28.5 µM unless noted
Outline: (§1)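 Parasite DNA was quantified by SYBR Green I fluorescence (ex 485, em 535 nm) after overnight lysis in saponin/Triton buffer at room temperature. Cultures at 0.3% parasitemia and 2.5% hematocrit were first exposed to compound for 72 h at 37 C; signals were normalised to artemisinin (0.29 uM) and vehicle wells.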

[2] = qHTS profiling of the MIPE4 collection as inhibitors of Plasmodium falciparum (DD2) proliferation (AID 743345; call rule not given here); conditions: P. falciparum Dd2 in erythrocytes, SYBR Green DNA, 72 h; at 28.5 µM unless noted
Outline: as §1

[3] = qHTS profiling of the MIPE4 collection as inhibitors of Plasmodium falciparum (DD2) proliferation (Rep 2) (AID 743346; call rule not given here); conditions: P. falciparum Dd2 in erythrocytes, SYBR Green DNA, 72 h; at 28.5 µM unless noted
Outline: as §1

[4] = qHTS profiling of the MIPE4 collection as inhibitors of Plasmodium falciparum (HB3) proliferation (AID 743347; call rule not given here;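 further: plate controls were DMSO vehicle wells for no effect and artemisinin wells for full effect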); conditions: P. falciparum HB3 in erythrocytes, SYBR Green DNA, 72 h; at 28.5 µM unless noted
Outline: as §1

[5] = High-throughput drug toxicity screening in the BPDCN cell line Gen2.2 (AID 1224824; call rule not given here;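 further: cells exposed to compounds for 48 h before reading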); conditions: Gen2.2 BPDCN cells; at 45.8 µM (top of the series) unless noted
Outline: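 CellTiter-Glo luminescence read after 48 h compound exposure at 37 C defines viability; percent activity set with DMSO as 100% and bortezomib (9.2 uM final) as 0%. 500 exponentially growing cells per well, RPMI plus 10% FBS.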

[6] = High-throughput drug toxicity screening in the BPDCN cell line Cal-1 (AID 1224825; call rule not given here); conditions: Cal-1 BPDCN cell viability, qHTS; at 45.8 µM (top of the series) unless noted
Outline: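 CellTiter-Glo luminescence after 48 h compound exposure; percent activity scaled with DMSO as 100% and bortezomib (9.2 uM final) as 0%. Cal-1 cells seeded at 500/well in RPMI, 10% FBS, no phenol red.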

[7] = qHTS assay for measurement of the activity of small molecule inhibitors on Zika virus induced Caspase-3 activity in human iPSC derived neural progenitor cells (hNPCs) (AID 1224857); further: % of control where 0% means no effect; nearly all actives have a fitted effect of over 65% in size
Outline: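 Caspase-3/7 induction by a 6-hour ZIKV infection was quantified with a luminescent Caspase-Glo 3/7 reagent incubated 30 minutes at room temperature. Compounds were preincubated with hNPCs for 1 hour; inhibition was calculated against uninfected and infected control wells.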

[8] = qHTS assay for measurement of the activity of small molecule inhibitors on Zika virus induced Caspase-3 activity in human astrocytoma cells (AID 1224859);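 further: plate controls were ZIKV-infected untreated cells for no effect and uninfected cells for full effect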
Outline: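 In SNB-19 cells plated at 250 cells/well and grown 16-20 h, compounds were applied 1 h before ZIKV (2 FFU/cell). Six hours later caspase-3/7 luminescence was recorded.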

[9] = qHTS Screen of the MIPE 4.0 Collection Against Ewings Sarcoma (RDES) (AID 1259252); further: nearly all actives have a fitted effect of over 35% in size; further: potency means the concentration at half of the fitted maximal effect
Outline: (§2)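 Log-phase cells in RPMI with 5% FBS attached for 4 h, then received compounds as a titration for 48 h at 37C, 5% CO2. Viability was read by CellTiter-Glo luminescence and normalized to DMSO and no-cell wells.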

[10] = qHTS Screen of the MIPE 4.0 Collection Against Ewings Sarcoma (TC71) (AID 1259253); further: nearly all actives have a fitted effect of over 40% in size; further: potency means the concentration at half of the fitted maximal effect
Outline: as §2

[11] = qHTS Screen of the MIPE 4.0 Collection Against Ewings Sarcoma (EW8) (AID 1259255); further: nearly all actives have a fitted effect of over 35% in size; further: potency means the concentration at half of the fitted maximal effect;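 on viability: 100% = DMSO-treated cells and 0% = medium-only wells without cells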
Outline: as §2

[12] = qHTS Screen of the MIPE 4.0 Collection Against Ewings Sarcoma (TC32) (AID 1259256); further: nearly all actives have a fitted effect of over 45% in size; further: potency means the concentration at half of the fitted maximal effect
Outline: as §2

Compound	parasite growth, % of DMSO control [1] [%]	parasite growth remaining, % of DMSO control (lower = more inhibition) [2] [%]	parasite growth, % of control (lower = inhibition) [3] [%]	growth, % of control [4] [%]	cell viability, % of control (lower = more cytotoxic) [5] [%]	viability (% of control) [6] [%]	Potency [7]	Potency [8]	Potency [9]	Potency [10]	Potency [11]	Potency [12]
CC(Cc1ccc(O)c(O)c1)(NN)C(=O)O (stereo unspecified)	54.5	15.4	75.5	54.9	108	91.3	inactive	inactive	inactive	inactive	inactive	23500 nM (active)
COc1cc(C(=O)NC2CCN(C)CC2)ccc1Nc1ncc2c(n1)N(C1CCCC1)CCC(=O)N2C(C)C	5.76	–	15.5	6.9	6.24	2.49	inactive	inactive	2350 nM (active)	2090 nM (active)	2090 nM (active)	2350 nM (active)
CC(C(C)N1CC(=O)NC(=O)C1)N1CC(=O)NC(=O)C1 (stereo unspecified)	88.4	–	105	98.2	158	27.4	inactive	inactive	743 nM (active)	590 nM (active)	743 nM (active)	inactive
CCS(=O)(=O)Nc1ccc2[nH]c(O)c(C(=Nc3ccc(CN4CCCCC4)cc3)c3ccccc3)c2c1	6.54	7.14	13.8	4.28	2.51	7.15	inactive	inactive	662 nM (active)	132 nM (active)	83.3 nM (active)	83.3 nM (active)
c1cc(N[C@@H]2CCNC2)nc(-c2cnc3ccc(-c4cn[nH]c4)cn23)c1	5.24	8.57	9.64	3.77	3.68	3.36	inactive	inactive	16600 nM (active)	26400 nM (active)	16600 nM (active)	23500 nM (active)
O=C(C=CC#Cc1cccc(NS(=O)(=O)c2ccccc2)c1)NO	5.45	–	8.22	–	4.86	3.48	inactive	inactive	1870 nM (active)	1320 nM (active)	935 nM (active)	833 nM (active)
COC1=C2C[C@@H](C)C[C@H](OC)[C@@H](O)[C@@H](C)C=C(C)[C@H](OC(N)=O)[C@@H](OC)C=CC=C(C)C(=O)NC(=CC1=O)C2=O	5.43	–	11.9	–	3.44	4.06	inactive	inactive	590 nM (active)	590 nM (active)	372 nM (active)	296 nM (active)
COC(=O)C=CC(=O)OC	76.2	97.5	71.3	96.5	35.4	101	inactive	inactive	8330 nM (active)	18700 nM (active)	26400 nM (active)	14800 nM (active)
C=CC(=O)Nc1ccc2ncnc(Nc3ccc(OCc4cccc(F)c4)c(Cl)c3)c2c1	6.97	–	16.4	5.29	13	2.97	inactive	inactive	148 nM (active)	1180 nM (active)	2090 nM (active)	833 nM (active)
C=CC(=O)Nc1cccc(Nc2nc(NC3CCC(N(C)C)CC3)nc3c2ncn3C(C)C)c1 (stereo unspecified)	10.5	15.3	35.4	4.69	5.58	2.19	inactive	inactive	14.8 nM (active)	469 nM (active)	526 nM (active)	418 nM (active)
O=C1NCCc2[nH]c(-c3ccncc3)cc21	23.6	–	17.3	5.62	3.21	12.4	inactive	inactive	3320 nM (active)	2640 nM (active)	3320 nM (active)	5260 nM (active)
COC(=O)[C@@H]1[C@H]2C[C@@H]3c4[nH]c5ccccc5c4CCN3C[C@@H]2CC[C@@H]1O	79.9	–	69.1	66.3	24.1	21.8	inactive	inactive	inactive	inactive	inactive	inactive
OCC(O)C(O)C(O)CO (stereo unspecified)	88.8	–	114	95.9	59.2	66.8	inactive	inactive	inactive	inactive	inactive	inactive
CCOC(=O)[C@@H](N)Cc1ccc(-c2cc(O[C@H](c3ccc(Cl)cc3-n3ccc(C)n3)C(F)(F)F)nc(N)n2)cc1	5.93	28.1	43.9	15.8	10.1	16.2	inactive	inactive	26400 nM (active)	23500 nM (active)	26400 nM (active)	20900 nM (active)
CS(=O)(=O)N1CCc2c(-c3cnc(N)nc3)nc(N3CCOCC3)nc21	5.02	9.76	6.07	2.07	10.4	33.9	inactive	inactive	105 nM (active)	590 nM (active)	1320 nM (active)	296 nM (active)
COc1cc2c(Nc3ccc(Cl)c(Cl)c3F)ncnc2cc1OCC1C[C@@H]2CN(C)C[C@H]2C1	6.7	–	18.3	7.13	2.56	2.8	inactive	inactive	14800 nM (active)	10500 nM (active)	11800 nM (active)	13200 nM (active)
